# Test results taken from the supplement of paper PMC10127200.
# Counter-ions that a name gives are not always drawn.
# Experiments:
# Assay in all cases: Euclidean distance of Cell Painting phenotypic profile (signed KS, 77 features) to DMSO centroid (dimensionless distance); 5 or 10 uM (library dependent); higher = stronger phenotypic change vs DMSO (phenoactivity)
# Details in all cases: 48 h
# 786-O = test system: 786-O
# In short: (§1)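 Five cancer lines and a healthy fibroblast line received library compounds at 10 or 5 uM (library-dependent, 0.1% DMSO final) for 48 h. Stained cells were imaged confocally at 20X (9 fields/well). Harmony extracted 77 features, each scored as a signed Kolmogorov-Smirnov statistic against same-plate vehicle wells. Profiles were plate-position corrected, correlation-weighted and replicate-averaged at the top dose. Phenoactivity is the Euclidean distance from each profile to the median vehicle profile.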
# A549 = test system: A549
# In short: as §1
# DU145 = test system: DU145
# In short: as §1
# FB = test system: FB
# In short: as §1
# HEPG2 = test system: HEPG2
# In short: as §1
# OVCAR4 = test system: OVCAR4
# In short: as §1
SMILES,Euclidean distance (786-O),Euclidean distance (A549),Euclidean distance (DU145),Euclidean distance (FB),Euclidean distance (HEPG2),Euclidean distance (OVCAR4)
CC(=O)OCC(=O)[C@H]1CC[C@H]2[C@@H]3CCC4=CC(=O)CC[C@]4(C)[C@H]3CC[C@]12C [Deoxycorticosterone acetate],0.997,0.852,0.854,1.02,0.569,1.51
Oc1ccc(/C=C/c2cc(O)cc(O)c2)cc1 [Resveratrol],2.22,1.93,1.94,1.74,0.81,1.92
C=CC(=O)Nc1cccc(Nc2nc(Nc3ccc(Oc4ccnc(C(=O)NC)c4)cc3)ncc2F)c1,1.82,1.47,1.48,2.2,2.3,1.63
CC(C)c1noc(N2CCC(COc3ccc(-c4ccc(S(C)(=O)=O)cc4)nc3)CC2)n1,1.17,1.53,0.872,0.701,0.585,0.984
O=C1c2ccc(Nc3ccc(F)cc3F)cc2CCc2ccc(OC[C@H](O)CO)cc21 [Skepinone-L],1.06,1.85,1.78,2.05,0.828,1.31
CC(C)[C@H](NC(=O)[C@H](CC(=O)O)NC(=O)[C@H](CCCCN)NC(=O)[C@@H](N)CCCN=C(N)N)C(=O)N[C@@H](Cc1ccc(O)cc1)C(=O)O [Thymopentin],1.56,1.19,0.821,0.825,0.557,1.06
N[C@@H](Cc1c[nH]c2ccccc12)C(=O)O [L-Tryptophan],0.689,1.11,0.644,0.569,0.851,1.36
CN[C@H]1CN(c2ccc3c(=O)c(C(=O)O)cn(-c4nccs4)c3n2)C[C@@H]1OC [Voreloxin (SNS-595) hydrochloride],3.32,3.76,2.41,3.35,2.43,3.8
COc1cc(Nc2ncc(F)c(Nc3ccc4c(n3)NC(=O)C(C)(C)O4)n2)cc(OC)c1OC [R406 (free base)],2.36,3.53,3.18,2.76,1.99,2.41
CO[C@H]1/C=C/O[C@@]2(C)Oc3c(C)c(O)c4c(O)c(c(/C=N/N5CCN(C6CCCC6)CC5)c(O)c4c3C2=O)NC(=O)/C(C)=C\C=C\[C@H](C)[C@H](O)[C@@H](C)[C@@H](O)[C@@H](C)[C@H](OC(C)=O)[C@@H]1C [Rifapentine],1.24,0.894,1.76,1.72,2.12,1.56
O=C1OC(OC(=O)c2cccnc2Nc2cccc(C(F)(F)F)c2)c2ccccc21 (stereo not given) [Talniflumate],0.81,0.859,0.922,0.783,0.818,1
CC1Oc2cc(cnc2N)-c2c(nn(C)c2C#N)CN(C)C(=O)c2ccc(F)cc21 (stereo not given),0.876,1.02,1.34,1.55,2.11,1.26
COC(=O)c1ccc2c(C(=Nc3ccc(N(C)C(=O)CN4CCN(C)CC4)cc3)c3ccccc3)c(O)[nH]c2c1 [Nintedanib Ethanesulfonate Salt],3.68,3.84,2.5,4.88,3.9,4.19
CC(C)(C(=O)c1cccnc1)c1cccnc1 [Metyrapone],1.56,1.55,0.902,1.36,0.932,1.85
O=NN(CCCl)C(=O)NCCCl [Carmustine],1.97,0.741,1.29,0.896,0.515,0.875
Cc1ccc(-c2nc(N)nc3c2nnn3Cc2cccc(CO[C@H]3CCOC3)n2)o1,0.843,0.446,0.81,1.32,0.731,0.627
CO/N=C(\C(=O)N[C@@H]1C(=O)N2C(C(=O)O)=C(COC(C)=O)CS[C@H]12)c1csc(N)n1 [Cefotaxime sodium],1.09,0.485,0.877,0.644,0.409,0.706
COC(=O)CCC(=O)CN [Methyl Aminolevulinate Hydrochloride],1.52,0.774,0.717,0.88,0.566,1.34
COc1ccc(C(Cl)=C(c2ccc(OC)cc2)c2ccc(OC)cc2)cc1 [Chlorotrianisene],1.13,1.23,0.763,1.08,1.11,1.04
Nc1ccc(S(=O)(=O)NC(=O)c2ccccc2)cc1 [Sulfabenzamide],0.937,0.388,0.77,0.837,0.665,1.75
O[C@@H]1CO[C@H]2[C@@H]1OC[C@@H]2O [Isosorbide],1.15,0.673,1.24,1.02,0.565,1.64
O=C(NOC[C@H](O)CO)c1ccc(F)c(F)c1Nc1ccc(I)cc1F,3.1,2.57,3.66,3.5,2.03,2.63
CN(C)Cc1ccc(-c2nc3cccc4c3n2CCNC4=O)cc1,1.75,1.77,1.51,1.3,1.62,1.41

SMILES,Euclidean distance (786-O),Euclidean distance (A549),Euclidean distance (DU145),Euclidean distance (FB),Euclidean distance (HEPG2),Euclidean distance (OVCAR4)
O=C1CCC(N2C(=O)c3ccccc3C2=O)C(=O)N1 (stereo not given) [Thalidomide],1.48,0.846,0.603,1.22,0.461,1.67
Cc1ccc(C(=O)N(CCCN)[C@@H](c2nc3cc(Cl)ccc3c(=O)n2Cc2ccccc2)C(C)C)cc1,3.64,3.18,4.25,2.49,3.84,3.78
NNC(=O)c1ccncc1 [Isoniazid],1.4,1.36,0.961,1.16,0.573,0.885
CNC1CCCN(c2c(F)cc3c(=O)c(C(=O)O)cn(C4CC4)c3c2OC)C1 (stereo not given) [Balofloxacin Dihydrate],0.976,0.602,0.831,1.09,1.13,1.02
OC[C@H]1O[C@@H](c2ccc(F)c(Cc3cc4ccccc4s3)c2)[C@H](O)[C@@H](O)[C@@H]1O [Ipragliflozin (ASP1941)],0.648,0.591,0.895,0.802,0.412,0.699
CCCS(=O)(=O)Nc1ccc(F)c(C(=O)c2c[nH]c3ncc(-c4ccc(Cl)cc4)cc23)c1F [Vemurafenib (PLX4032. RG7204)],1.14,1.53,1.68,1.23,2.32,1.06
Cc1[nH]c(/C=C2\C(=O)Nc3ccc(S(=O)(=O)Cc4c(Cl)cccc4Cl)cc32)c(C)c1C(=O)N1CCC[C@@H]1CN1CCCC1,3.99,4.22,1.16,2,1.59,4.7
Cc1onc(-c2c(F)cccc2Cl)c1C(=O)N[C@@H]1C(=O)N2[C@@H]1SC(C)(C)[C@@H]2C(=O)O [Flucloxacillin sodium],1.14,0.772,1.17,1.12,0.664,1.72
Clc1ccc(C(Cn2ccnc2)OCc2csc3c(Cl)cccc23)c(Cl)c1 (stereo not given) [Sertaconazole nitrate],1.47,1.42,1.2,1.26,0.627,1.61
CC1(C)CCC[C@]2(C)[C@H]3CC(=O)O[C@]3(C)CC[C@@H]12 [Sclareolide],1.98,1.52,1.35,0.844,1.58,1.36
CC(C)(C)c1cc(C(C)(C)C)c(NC(=O)c2c[nH]c3ccccc3c2=O)cc1O [Ivacaftor (VX-770)],2.11,2.23,1.21,0.989,1.96,1.56
COc1c(N2CCNC(C)C2)c(F)cc2c(=O)c(C(=O)O)cn(C3CC3)c12 (stereo not given) [Gatifloxacin],0.648,0.598,0.774,0.851,0.876,1.07
CCCCCCCCN=c1ccn(CCCCCCCCCCn2ccc(=NCCCCCCCC)cc2)cc1 [Octenidine Dihydrochloride],6.46,4.73,6.38,6.45,4.62,6.71
c1cnc2cc3c(cc2n1)[C@@H]1CNC[C@H]3C1 [Varenicline Tartrate],0.702,0.985,0.786,0.802,0.459,1.05
CCn1c(=O)c2c(nc(/C=C/c3ccc(OC)c(OC)c3)n2C)n(CC)c1=O [Istradefylline],1.47,1.5,0.734,1.18,0.77,1.44
CC(=O)NS(=O)(=O)c1ccc(N)cc1 [Sulfacetamide sodium salt hydrate],1.2,0.692,0.872,1.61,0.38,1.53
CCn1cc(C(=O)O)c(=O)c2cc(F)c(N3CCN(C)CC3)cc21 [Pefloxacin Mesylate],1.56,0.826,0.983,1.04,1.02,1.3
Cc1ccc(NC(=O)C2(c3ccc4c(c3)OC(F)(F)O4)CC2)nc1-c1cccc(C(=O)O)c1 [VX-809 (Lumacaftor)],1.11,0.637,1.55,0.88,0.294,1.02
CCn1c(=O)c(-c2cc(NC(=O)Nc3ccccc3)c(F)cc2Br)cc2cnc(NC)cc21,1.21,1.59,1.77,2.62,1.61,1.1
CCCCCOc1ccc(-c2cc(-c3ccc(C(=O)N[C@H]4C[C@@H](O)[C@@H](O)NC(=O)[C@@H]5[C@@H](O)[C@@H](C)CN5C(=O)[C@H]([C@H](O)CC(N)=O)NC(=O)[C@H]([C@H](O)[C@@H](O)c5ccc(O)c(OS(=O)(=O)O)c5)NC(=O)[C@@H]5C[C@@H](O)CN5C(=O)[C@H]([C@@H](C)O)NC4=O)cc3)no2)cc1 [Micafungin Sodium],1.25,1.24,1.1,1.25,1.15,1.27
Cc1cc2c(F)c(Oc3ncnn4cc(OC[C@@H](C)OC(=O)[C@H](C)N)c(C)c34)ccc2[nH]1,2.11,1.25,1.14,1.57,0.818,1.35
COC1=C2C[C@@H](C)C[C@H](OC)[C@H](O)[C@@H](C)/C=C(\C)[C@H](OC(N)=O)[C@@H](OC)/C=C\C=C(/C)C(=O)NC(=CC1=O)C2=O [Geldanamycin],2.87,3.3,3.52,3.35,1.8,2.91
